MCL1 BIM primary: MCL1-BIM-BH3 interaction inhibition (human) | Q07820 | GST-MCL1 / FITC-Bim-BH3 fluorescence polarization | inhibition, % at 10.9 µM | 0.68% of 320,000 active | AID 2057;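 active = inhibition above the mean inhibition of all tested compounds plus 3 SD, set per campaign, cut at about 40% in these data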;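 note: 0% = DMSO wells and 100% = unlabeled Bim-BH3 peptide control; higher means more loss of mP so more displacement of Bim peptide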
Mcl1 Noxa PPI: Mcl-1/Noxa interaction inhibition | Q07820 | TR-FRET Mcl-1/Noxa peptide binding, 2 h | inhibition, % at 21.7 µM | 1.5% of 220,000 active;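 active = compounds that cut the protein-peptide binding signal by more than 50% relative to plate controls in a single-dose test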;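 note: His-tagged Mcl-1 with rhodamine Noxa BH3 peptide and terbium anti-His antibody; 0% = Mcl-1 plus Noxa peptide wells and 100% = peptide-only wells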
Mcl1 Bid PPI: disrupts binding of human Mcl-1 to Bid peptide. inhibition, % at 21.7 µM. AID 1021. TR-FRET Mcl-1/Bid-Dy647 peptide binding, 1536-well. Q07820. 0.97% of 220,000 active;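 active = compounds that cut the binding signal by more than half at the single screening dose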;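 note: His-tagged Mcl-1 with europium anti-His antibody binding Bid BH3 peptide; 0% = Mcl-1 plus peptide wells and 100% = peptide-only wells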
BCLXL inh: blocks human Bcl-xL binding to Bim BH3 peptide | Q07817 | GST-Bcl-xL / FITC-Bim BH3 peptide fluorescence polarization | inhibition, % at 10.9 µM | 0.7% of 320,000 active | AID 2129;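 active = inhibition above the mean of all tested compounds plus 3 SD, cutoff set per campaign, cut at about 30% in these data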;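 note: 0% = DMSO wells and 100% = unlabeled Bim-BH3 peptide competitor; inhibitors lower millipolarization by displacing the labeled peptide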
Target sequence (Q07817 whole entry, looked up): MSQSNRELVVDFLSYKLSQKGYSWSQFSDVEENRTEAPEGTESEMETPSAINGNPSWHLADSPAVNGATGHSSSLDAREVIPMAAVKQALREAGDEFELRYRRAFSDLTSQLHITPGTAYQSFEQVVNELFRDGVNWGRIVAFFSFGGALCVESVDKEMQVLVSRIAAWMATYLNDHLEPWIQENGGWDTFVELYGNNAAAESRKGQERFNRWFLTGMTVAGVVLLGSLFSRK
Bim-Mcl-1: inhibitors of Bim-Mcl-1 interaction, human; 0.1% of 190,000 active; inhibition, % at 10 µM; AID 1009; Q07820; Bead-based flow cytometry, Bim peptide-Mcl-1 binding; in the data active = inhibition above about 40%;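 note: 0% = no compound tracer wells and 100% = peptide blocker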
GLD-1 TGE inh: GLD-1-TGE RNA interaction inhibition (C. elegans) | 0.44% of 320,000 active | purified GLD-1 + fluorescein TGE RNA, fluorescence polarization | inhibition, % at 5.96 µM | Q17339 | AID 2280;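 active = percent inhibition above a per-plate cutoff, the plate mean of test compounds plus 3 SD, cut at about 30% in these data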;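 note: 0% = DMSO wells with GLD-1 and probe and 100% = wells lacking GLD-1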
Starred values were filed as active, the others as inactive; · = not tested or not shown. Sampled rows, rich in hits. Any-hit rate of the full collection: about 2.3%.

SMILES	MCL1 BIM primary	Mcl1 Noxa PPI	Mcl1 Bid PPI	BCLXL inh	Bim-Mcl-1	GLD-1 TGE inh
COc1ccc(CCn2c(N)c(C(=O)NCc3ccco3)c3nc4ccccc4nc32)cc1	1.9	29.2	17.4	3.1	2.0	-0.6
COc1ccccc1N1CCN(/N=C/c2cc(OC)c(O)c(OC)c2)CC1	21.9	54.5*	-49.4	24.7	-7.0	-1.0
Cn1c(=O)n(C)c2cc(NC(=O)COc3ccc(F)cc3)ccc21	4.9	·	·	-7.4	·	7.8
COc1cc(N=Nc2cccc(S(N)(=O)=O)c2)c2ccccc2c1N	-57.8	66.9*	3.9	-26.3	·	-120.0
O=C(C[n+]1ccccc1)N/N=C/c1ccc(Cl)cc1	-4.3	·	·	-1.5	·	4.1
O=C1c2ccccc2-c2c1cccc2C(=O)N1CCN(C(=O)c2ccco2)CC1	2.1	16.8	-16.4	7.7	-3.0	1.8
Oc1ccccc1-c1nc(NCCN2CCOCC2)c2ccccc2n1	0.0	29.2	-16.2	1.1	-3.0	2.6
Cc1nc2cc(-c3ccsc3-n3c(C)ccc3C)[nH]n2c(=O)c1Cl	15.6	61.0*	-36.7	8.8	1.0	-20.7
Cc1noc(C)c1CSCC(=O)Nc1nc2c(F)cc(F)cc2s1	13.7	·	·	6.6	·	-0.6
CCOc1ccc(N(CC(=O)NCc2ccccc2Cl)S(=O)(=O)c2c(C)noc2C)cc1	0.7	·	·	3.2	·	2.6
C=CCN(c1ccccc1)S(=O)(=O)c1cccc(C(=O)NCC(c2cccs2)N2CCOCC2)c1 (centres undefined)	-2.2	·	·	-10.8	·	1.4
N#Cc1ccc(Cl)cc1NC(=O)COC(=O)c1cccc(S(=O)(=O)N2CCOCC2)c1	2.4	·	·	4.0	·	-4.7
Cc1cc(C)n2nc(C(=O)Nc3ccc4c(c3)OCO4)nc2n1	7.7	53.5*	-41.4	13.3	0.0	3.6
CC(=O)n1cc(Nc2ccccc2C(=O)O)c2ccccc21	5.1	11.5	-28.0	11.0	-2.0	0.6
COc1cccc(C2=CC(c3ccccc3)n3ncnc3N2)c1 (centres undefined)	41.1*	34.0	-0.7	39.0*	4.0	50.5*
Nc1c(S(=O)(=O)c2ccccc2)c2nc3ccccc3nc2n1CCN1CCOCC1	17.1	28.5	-10.8	10.8	-2.0	-8.4
O=C(COC(=O)c1ccc(NS(=O)(=O)c2cccs2)cc1)Nc1nc2c(F)c(F)c(F)cc2s1	·	70.9*	29.2	·	0.0	·
Cc1ccc(S(=O)(=O)N/N=C/c2cnn(C)c2C)cc1	0.5	4.0	70.1*	-1.2	-8.0	-4.2
C(=C\c1nnc2c3ccccc3ncn12)/c1ccccc1	5.0	-35.0	-8.2	0.8	-2.0	0.3
Cc1cc(C)c2c(NC(=S)Nc3ccccc3)n[nH]c2n1	13.3	60.2*	-37.0	9.7	1.0	-1.7
Cc1cc(=O)n2[nH]c(-c3ccsc3-n3c(C)ccc3C)cc2n1	28.4	96.6*	-87.1	8.3	·	-22.6
O=C(NNC(=O)c1cc(Br)c(Br)s1)c1csc(N2CCOCC2)n1	-4.3	·	·	-2.7	·	-2.7
COc1ccc(NC(=O)c2cc3sccc3n2Cc2ccc(F)cc2)cc1OC	11.5	-50.4	57.5*	-1.1	-2.0	4.0
O=c1c(Cl)c(O)c2cccc3c4ccccc4n1c23	3.0	65.5*	17.9	5.9	-3.0	8.0
CS(=O)(=O)Nc1ccc(C(=O)NCCc2ccccc2)cc1	6.4	5.9	-15.2	144.7*	-1.0	-4.7
SMILES	MCL1 BIM primary	Mcl1 Noxa PPI	Mcl1 Bid PPI	BCLXL inh	Bim-Mcl-1	GLD-1 TGE inh
O=C1C(=Cc2ccco2)C(=O)c2ccccc21	18.4	35.5	-50.2	14.3	0.0	9.2
CCCOc1ccccc1-c1nc2c([nH]1)c(=O)[nH]c(=O)n2C	32.1	16.4	-21.4	34.7*	-3.0	14.7
CC1CCc2c(sc(Nc3nc4c(F)cccc4s3)c2C(N)=O)C1 (centres undefined)	-61.2	101.3*	42.5	-31.0	-3.0	-28.9
Cn1ncc([N+](=O)[O-])c1C(=O)Nc1cccc(Cl)c1	7.4	·	·	0.4	·	6.5
CC(C)(C)N(Cc1ccccc1)C(=O)COC(=O)c1ccccc1SCC(=O)N1CCCC1	-6.9	·	·	-2.1	·	4.0
COC(=O)c1[nH]c2ccc(Cl)cc2c1NC(=O)Oc1ccccc1	-0.1	50.8*	-44.7	6.6	-6.0	0.7

High-throughput results as filed in PubChem.
